Measured values reported in PubChem BioAssay (Tox21).
Results filed as inconclusive are left out. Calls of active or inactive are those of the source. Calls come from the whole dose curve; as a rule, active = well fitted curve in the direction sought with a large enough effect in the repeat runs; inconclusive = weak or mixed curves; inactive = no such curve, though single readings can be large; an effect the other way counts as inactive or inconclusive.

Key:
[1] = A CellTox Green Cytotoxicity Assay to monitor cytotoxicity in HepG2 cells - 0 hour (AID 1224882); note: nearly all actives have a fitted effect of over 35% in size
Outline: (§1)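 Continuous culture of HepG2 cells with a membrane-impermeant DNA dye; rising fluorescence marks dead cells. Compound exposure lasted up to 40 h at 37 C, with reads every 8 h from 0 h.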

[2] = A CellTox Green Cytotoxicity Assay to monitor cytotoxicity in HepG2 cells - 32 hour (AID 1224883); note: nearly all actives have a fitted effect of over 50% in size; note: potency is the fitted concentration of half-maximal effect
Outline: as §1

[3] = A CellTox Green Cytotoxicity Assay to monitor cytotoxicity in HEK293 cells - 8 hour (AID 1224884); note: nearly all actives have a fitted effect of over 35% in size
Outline: (§2)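 Each value comes from one timepoint of a single continuous run in which HEK293 cells with CellTox Green were exposed to compound for up to 40 h at 37 C, dye fluorescence rising with cell death.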

[4] = qHTS RealTime-Glo MT Cell Viability Assay in HepG2 cells - 16 hour (AID 1224885); note: nearly all actives have a fitted effect of over 50% in size; note: potency is the fitted concentration of half-maximal effect
Outline: (§3)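 Luminescence read-out: viable HepG2 cells reduce a prosubstrate to a NanoLuc substrate, giving a signal proportional to live cell number. Reads taken at 0, 8, 16, 24, 32 and 40 h of compound exposure at 37 C.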

[5] = qHTS RealTime-Glo MT Cell Viability Assay in HEK293 cells - 24 hour (AID 1224886); note: nearly all actives have a fitted effect of over 50% in size; note: potency is the fitted concentration of half-maximal effect; for activity change, negative = cytotoxicity: top concentration of the series differs between compounds
Outline: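 Nonlytic real-time viability readout: viable cells convert prosubstrate to NanoLuc substrate, giving luminescence proportional to live cell number. HEK293, 600 cells/well, compound added after 5 h, continuous culture at 37 C.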

[6] = qHTS RealTime-Glo MT Cell Viability Assay in HEK293 cells - 8 hour (AID 1224887); note: nearly all actives have a fitted effect of over 50% in size; note: potency is the fitted concentration of half-maximal effect; for activity change, negative = cytotoxicity: top concentration of the series differs between compounds
Outline: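 qHTS format; HEK293 cells with NanoLuc/prosubstrate reagent, 37 C/5% CO2 for 5 h pre-dosing; compounds 23 nL in DMSO; luminescence at each time point reflects viable cells.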

[7] = A CellTox Green Cytotoxicity Assay to monitor cytotoxicity in HEK293 cells - 16 hour (AID 1224888); note: nearly all actives have a fitted effect of over 35% in size; note: potency is the fitted concentration of half-maximal effect
Outline: as §2

[8] = qHTS RealTime-Glo MT Cell Viability Assay in HepG2 cells - 0 hour (AID 1224889); note: nearly all actives have a fitted effect of over 50% in size
Outline: as §3

[9] = A CellTox Green Cytotoxicity Assay to monitor cytotoxicity in HepG2 cells - 8 hour (AID 1224890); note: nearly all actives have a fitted effect of over 45% in size; note: potency is the fitted concentration of half-maximal effect
Outline: as §1

[10] = qHTS assay to identify small molecule antagonists of the estrogen receptor alpha (ER-alpha) signaling pathway using the BG1 cell line in the presence of 0.1 nM 17-beta-estradiol - cell viability counter screen (AID 1259241); note: nearly all actives have a fitted effect of over 40% in size
Outline: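 The cell line endogenously expresses full-length ER-alpha and carries four EREs driving luciferase. Cells are cultured 5 days hormone-free, treated 22 hr with compounds and 0.1 nM estradiol, then viability is read by fluorescence.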
% is set by controls: 0 for no effect and ±100 for the full control effect.

CCCCCCCC/C=C\CCCCCCCC(=O)NCc1ccc(O)c(OC)c1
inactive: Potency [1] | Potency [2] | Potency [3] | Potency [4] | Potency [7] | Potency [8] | Potency [9] | Potency [10]
active: Potency [5] 2.39 µM | Potency [6] 1.51 µM

O=S(O)O
inactive: cytotoxicity [1] -14.5% [at 15.8 µM] | cytotoxicity increase [2] -11% [at 15.8 µM] | cytotoxicity increase [3] 0.551% [at 15.8 µM] | activity change, negative = cytotoxic [4] 2.97% [at 15.8 µM] | activity change, negative = cytotoxicity [5] 11.2% [at 15.8 µM] | activity change, negative = cytotoxicity [6] 3.5% [at 15.8 µM] | activity change [7] 1.02% [at 15.8 µM, stronger effect = higher value] | activity change, negative = cytotoxicity [8] -7.74% [at 15.8 µM] | cytotoxicity increase [9] -4.46% [at 15.8 µM] | activity change, negative = cytotoxicity [10] 0.521% [at 19 µM]

O=Nc1ccc(NO)cc1
inactive: Potency [1] | Potency [2] | Potency [3] | Potency [4] | Potency [5] | Potency [6] | Potency [7] | Potency [8] | Potency [9] | Potency [10]

CC1CCCCC1
inactive: Potency [1] | Potency [2] | Potency [3] | Potency [4] | Potency [5] | Potency [6] | Potency [7] | Potency [8] | Potency [9] | Potency [10]

COC(=O)CC#N
inactive: Potency [1] | Potency [2] | Potency [3] | Potency [4] | Potency [5] | Potency [6] | Potency [7] | Potency [8] | Potency [9] | Potency [10]

CN1[C@@H]2CC[C@H]1CC(OC(=O)C(CO)c1ccccc1)C2 (stereo partly drawn)
inactive: Potency [1] | Potency [2] | Potency [3] | Potency [4] | Potency [5] | Potency [6] | Potency [7] | Potency [8] | Potency [9] | Potency [10]

OCCC(O)CO (stereo not drawn)
inactive: Potency [1] | Potency [2] | Potency [3] | Potency [4] | Potency [5] | Potency [6] | Potency [7] | Potency [8] | Potency [9] | Potency [10]

CC(C)CCOCCC(C)C
inactive: Potency [1] | Potency [2] | Potency [3] | Potency [4] | Potency [5] | Potency [6] | Potency [7] | Potency [8] | Potency [9] | Potency [10]

CC(C)(C)c1n[nH]c(=O)n(N)c1=O
inactive: Potency [1] | Potency [2] | Potency [3] | Potency [4] | Potency [5] | Potency [6] | Potency [7] | Potency [8] | Potency [9] | Potency [10]

c1ccc2c(c1)CCC2
inactive: Potency [1] | Potency [2] | Potency [3] | Potency [4] | Potency [5] | Potency [6] | Potency [7] | Potency [8] | Potency [9] | Potency [10]

CCOC(/C=C(\C)CCC=C(C)C)OCC
inactive: Potency [1] | Potency [2] | Potency [3] | Potency [4] | Potency [5] | Potency [6] | Potency [7] | Potency [8] | Potency [9] | Potency [10]

Cc1cccc(C)c1NC(=O)CN1CCN(CCCC(c2ccc(F)cc2)c2ccc(F)cc2)CC1
active: Potency [2] 23.9 µM | Potency [4] 21.3 µM | Potency [5] 10.7 µM | Potency [6] 10.7 µM | Potency [9] 16.9 µM
inactive: Potency [1] | Potency [3] | Potency [8] | Potency [10]

CC1(C)COCN1
inactive: Potency [1] | Potency [2] | Potency [3] | Potency [4] | Potency [5] | Potency [6] | Potency [8] | Potency [9] | Potency [10]

Cc1ccc(-n2[nH]c(C)c(N=Nc3cccc(-c4cccc(C(=O)O)c4)c3O)c2=O)cc1C
inactive: Potency [1] | Potency [2] | Potency [3] | Potency [4] | Potency [6] | Potency [7] | Potency [8] | Potency [9]

CCCCOC(=O)C(C)CC (stereo not drawn)
inactive: Potency [1] | Potency [2] | Potency [3] | Potency [4] | Potency [6] | Potency [7] | Potency [8] | Potency [9]

CCN(CC)CCOc1ccc(C(O)(Cc2ccc(Cl)cc2)c2ccc(C)cc2)cc1 (stereo not drawn)
active: Potency [2] 15.1 µM | Potency [4] 23.9 µM | Potency [5] 19 µM | Potency [6] 21.3 µM
inactive: Potency [1] | Potency [3] | Potency [10]

CC(C)c1ccc(O)c(C(C)C)c1
active: Potency [2] 27.5 µM | Potency [7] 19.5 µM | Potency [9] 43.6 µM
inactive: Potency [1] | Potency [3] | Potency [4] | Potency [5] | Potency [8] | Potency [10]

COc1cc(C(=O)NS(=O)(=O)c2ccccc2C)ccc1Cc1cn(C)c2ccc(NC(=O)OC3CCCC3)cc12
inactive: Potency [1] | Potency [2] | Potency [3] | Potency [4] | Potency [6] | Potency [7] | Potency [8] | Potency [9] | Potency [10]

CCCCOc1ccc(C(=O)CCN2CCCCC2)cc1
active: Potency [2] 12 µM | Potency [4] 23.9 µM | Potency [5] 23.9 µM | Potency [9] 21.3 µM
inactive: Potency [1] | Potency [3] | Potency [7] | Potency [8] | Potency [10]
